Source: PubChem BioAssay (several laboratories)
In the library only some 28% were active in any assay of this set; here they are far more common.
CYP2C9 inh – inhibitors of human CYP2C9. CYP2C9 Supersomes, luciferin-H conversion, luminescence. 96,000 tested, 20% active. inhibition, % at 5 µM. P11712;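 active = blocking of liver enzyme CYP2C9 beyond about 50% at 5 µM, limit read from the data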
Target sequence (P11712 whole entry, looked up): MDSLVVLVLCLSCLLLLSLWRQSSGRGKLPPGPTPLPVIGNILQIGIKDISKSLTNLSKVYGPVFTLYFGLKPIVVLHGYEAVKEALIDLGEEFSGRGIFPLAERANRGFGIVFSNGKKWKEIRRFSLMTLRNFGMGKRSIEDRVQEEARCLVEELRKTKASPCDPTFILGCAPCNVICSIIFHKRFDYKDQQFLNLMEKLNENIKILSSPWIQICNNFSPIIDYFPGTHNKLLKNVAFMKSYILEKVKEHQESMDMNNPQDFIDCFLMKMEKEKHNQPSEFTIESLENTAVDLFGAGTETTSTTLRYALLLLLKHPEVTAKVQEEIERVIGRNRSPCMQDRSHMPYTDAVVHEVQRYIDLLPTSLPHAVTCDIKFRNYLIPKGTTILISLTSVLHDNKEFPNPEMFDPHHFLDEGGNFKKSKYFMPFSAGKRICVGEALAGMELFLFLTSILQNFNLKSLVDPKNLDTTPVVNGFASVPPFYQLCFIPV
hDAT+cocaine – modulates human dopamine transporter uptake under cocaine; Q01959; B-score at 10 µM; AID 449768; LLC-PK1 hDAT cells, [14C]-dopamine uptake with cocaine IC80; actives deviate in either direction; 110,000 tested, 1.3% active;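 active = Z score or B-score, a plate-position-corrected score, falls beyond the plate's 99.7% confidence bounds, in either direction; inactive = both scores lie inside the 99.7% bounds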;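 also: scored against the spread of the other compound wells on the same plate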
CYP2C9 activ – activators of human CYP2C9; P11712; recombinant CYP2C9, luciferin-H conversion, luminescence; stronger effect = higher value; factor 1 = untreated enzyme, 0 = blocked; activation factor at 5 µM; 96,000 tested, 1.4% active; AID 1024;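 active = activation factor of 2 or more for CYP2C9 at a 5 µM dose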;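 also: 0 = sulfaphenazole-blocked wells and 1 = vehicle-only wells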
D1 mod – allosterically modulates the human D1 dopamine receptor; HEK293 D1, CRE-luciferase, dopamine EC30 potentiation; actives deviate in either direction; B-score at 10 µM; 58,000 tested, 5.9% active; AID 641;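 active = luminescence count or its row- and column-corrected plate score outside the 99.7% band of the plate's sample wells, on either side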
CYP2C19 inh – human CYP2C19 inhibition; P33261; CYP2C19 Supersomes, luciferin-H EGE luminescence, 30 min; inhibition, % at 5 µM; 96,000 tested, 21% active; AID 778;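 active = CYP2C19 inhibition above a set limit at 5 µM in the primary screen, cut at about 50% in these data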;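 also: plate controls were negative control wells for no effect and 2.5 mM tranylcypromine positive control for full effect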
CYP2C19 act – cytochrome P450 2C19 (human) activation; P33261; recombinant CYP2C19, luciferin-H EGE luminescence; stronger effect = higher value; 0 = fully inhibited enzyme, 1 = untreated enzyme; activation factor at 5 µM; 96,000 tested, under 10 active;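 active = activation factor of at least 2 at 5 µM in the primary screen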;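 also: 0 = wells with 2.5 mM tranylcypromine and 1 = vehicle-only wells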
An asterisk follows results filed as active; / = no result given.

SMILES	CYP2C9 inh	hDAT+cocaine	CYP2C9 activ	D1 mod	CYP2C19 inh	CYP2C19 act
CCN(CC)S(=O)(=O)c1cccc(S(=O)(=O)c2cccc(S(=O)(=O)N(CC)CC)c2)c1	70*	0.2	0.3	/	91*	0.1
O=C(CCc1ccc(S(=O)(=O)NCc2ccccc2)cc1)N1CCN(Cc2ccc3c(c2)OCO3)CC1	65*	-0.013	0.4	/	47	0.5
CCOC(=O)CN1C(=O)C2(OCCCO2)c2ccccc21	19	-0.22	0.8	0.26	36	0.6
Cc1cc(OCCCC(=O)N2CCCCC2)cc(C)c1Cl	-2	-0.23	1	-0.94	93*	0.1
COc1ccc(OC)c(S(=O)(=O)N2CCC(C(=O)NCc3ccccc3)CC2)c1	-268	1.6	3.7*	0.47	25	0.7
CCN1CCN(c2nc3c(c(=O)[nH]c(=O)n3C)n2CCSc2nc3ccccc3s2)CC1	37	0.14	0.6	0.97	7	0.9
Cc1c(CCO)c(=O)[nH]n1C(=O)c1ccc(F)cc1	74*	-0.073	0.3	/	28	0.7
O=C(CCCC(=O)N(c1ccc2c(c1)OCCO2)C(C(=O)NC1CCCCC1)c1ccc(F)cc1)Nc1ccccn1 (stereo not given)	-100	-0.19	2*	/	52*	0.5
C=CCCC(=O)Nc1nc(C)c(-c2csc(Nc3cccc(OC)c3)n2)s1	49	-0.67	0.5	/	13	0.9
CCOC(=O)C1=C(C)N2C(=C(C#N)[C@@H]1c1ccc(C(=O)OC)cc1)SC[C@@]2(O)C(C)(C)C	98*	-0.83	0	/	97*	0
CCOC(=O)c1ccc2[nH]c3c(c2c1)CCCC3C(=O)OCC (stereo not given)	82*	0.79	0.2	/	89*	0.1
COc1ccccc1Oc1ccc(S(=O)(=O)N2CCCC2)cc1	78*	-0.11	0.2	-0.28	56*	0.4
Cc1nnc(SCc2ccc(F)cc2)s1	-23	-0.85	1.2	0.44	23	0.8
O=C(Nc1ccc(Cl)cc1)N(CCCN1CCOCC1)Cc1cccs1	48	-0.73	0.5	/	84*	0.2
Cc1ccc2[nH]c(C)c(CN(C)C3CCN(C)CC3)c(=O)c2c1	/	/	/	-0.32	/	/
O=C(CN1CCCCC1)Nc1cc(Cl)ccc1Cl	-118	-0.14	2.2*	0.15	63*	0.4
O=S(=O)(c1ccccc1)N1N=C(c2cccs2)CC1c1ccc(F)cc1 (stereo not given)	-12	-0.11	1.1	/	-12	1.1
CCCc1cc(SCC(=O)Nc2c(C)n(C)n(-c3ccccc3)c2=O)n2c(nc3ccccc32)c1C#N	10	-1.2	0.9	/	-16	1.2
Cn1c(COc2ccc3ccccc3c2)nnc1SCC(=O)OC1CCCCC1	/	-1.1	/	/	/	/
O=C1C2C3C=CC([C@@H]2C(=O)N1C1CCCCC1)[C@H]1C(=O)N(C2CCCCC2)C(=O)C31 (stereo not given in full)	0	0.21	1	/	6	0.9
CCc1ccccc1N(C)C(=O)CCc1nc(-c2ccc(C)cc2)no1	63*	-0.31	0.4	-0.43	46	0.5
CCc1nnc(NC(=O)CSc2nnc(-c3cc4ccccc4cc3O)n2CC)s1	90*	0.89	0.1	-1.3	52*	0.5
O=C(NCc1nc2ccccc2[nH]1)C1=C[C@H](c2coc3ccccc3c2=O)C[C@H](OCc2ccc(CO)cc2)O1	/	0.53	/	/	/	/
CCOC(=O)CNc1nnc(SCC(=O)OCC)[nH]c1=O	2	-0.23	1	-0.05	5	1
COc1ccc(-c2noc(CN(C(=O)c3cccs3)C(C)C)n2)cc1	68*	1.3	0.3	/	34	0.7
SMILES	CYP2C9 inh	hDAT+cocaine	CYP2C9 activ	D1 mod	CYP2C19 inh	CYP2C19 act
CC1=CC(C)C2C(=O)N(CCCN(C)C)C(=O)C2C1 (stereo not given)	-9	-0.2	1.1	-1.5	-3	1
Cc1cc(NC(=O)CSc2ccc3ccccc3c2)no1	79*	-0.88	0.2	/	50*	0.5
Cc1ccc(S(=O)(=O)c2c(N)n(NC(=O)c3ccco3)c3nc4ccccc4nc23)cc1	8	-1.6	0.9	0.23	44	0.6
Cc1ccc(C)c(S(=O)(=O)NCc2ccc(C(=O)NCc3ccco3)cc2)c1	/	0.65	/	/	/	/
Cc1occc1-c1nnc(SCC(=O)c2cc3ccccc3oc2=O)o1	90*	0.059	0.1	-0.95	19	0.8
CCCN1/C(=C2/SC(=S)N(CC)C2=O)C=Cc2ccccc21	8	0.12	0.9	/	37	0.6
CCOC(=O)C(CC)Sc1nc2c(c(=O)[nH]c(=O)n2C)n1CCc1ccccc1 (stereo not given)	78*	1.2	0.2	0.14	60*	0.4
COc1ccc2nc(SCC(=O)Nc3ccccc3C#N)[nH]c2c1	67*	0.25	0.3	-0.071	38	0.6
Cn1c(CO)cnc1SCc1c(Cl)cccc1Cl	21	0.18	0.8	/	82*	0.2
CCOC(=O)c1c(-c2cccc([N+](=O)[O-])c2)csc1NC(=O)C1CC1	76*	0.6	0.2	/	27	0.7
CCCC/C=C/C(NC(=O)c1ccc(-c2ccccc2)cc1)c1ccccc1 (stereo not given)	/	-0.043	/	/	/	/
CCS(=O)(=O)CCSc1nc2ccccc2s1	-49	-2.5	1.5	-0.023	72*	0.3
CC(C)Cn1c(N)c(C(=O)COC(=O)c2ccncc2)c(=O)n(C)c1=O	53*	-0.13	0.5	0.56	42	0.6
CCc1nnc(NC(=O)CSc2nc(C3CCCCC3)nc3ccccc23)s1	15	0.25	0.9	/	5	0.9
OC(COc1ccc2cc(Br)ccc2c1)CN1CCOCC1 (stereo not given)	/	1.7	/	/	/	/
COc1ccc(C2/C(=C(\O)c3cccc(OC)c3)C(=O)C(=O)N2c2ccccn2)cc1 (stereo not given)	69*	1.1	0.3	/	29	0.7
CCn1c(-c2cc(-c3ccc(OC(C)C)cc3)nc3ccccc23)n[nH]c1=S	96*	-0.27	0	/	74*	0.3
COc1ccc(C2CC(c3ccccc3)n3nc(NC(=O)c4cccs4)nc3N2)cc1 (stereo not given)	53*	/	0.5	-0.53	18	0.8
O=C(CSc1nc(-c2ccco2)cc(C(F)(F)F)n1)N1CCN(Cc2ccccc2)CC1	68*	1.9	0.3	/	83*	0.2
CCOC(=O)c1ccc(NCc2nc3ccccc3n2C)cc1	27	0.87	0.7	/	17	0.8
CCCCOc1ccc(S(=O)(=O)N2CCCCCC2)cc1	94*	-0.43	0.1	-0.57	93*	0.1
CCn1c(=O)c(=O)n(CC)c2cc(S(=O)(=O)Nc3cccc(OC)c3)ccc21	87*	0.4	0.1	-1.2	49	0.5
COc1ccc(Cl)cc1N(C)C(=O)CCc1nc(-c2ccc(C)cc2)no1	94*	-0.044	0.1	-0.24	92*	0.1
